Screening data: PubChem BioAssay, several laboratories
HSP90_refold_inh – HSP90 inhibitors, primary screen, cell lysate, luminescence | 290,000 compounds, 0.91% hits | inhibition, % at 5.6 µM | Rabbit reticulocyte lysate, luciferase refolding luminescence, 3 h | Heat shock protein HSP 90 (rabbit reticulocyte lysate; luciferase refolding);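 active = inhibition above the screen-wide mean plus 3 SD, computed separately per campaign, cut at about 16% in these data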;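 also: 0% = DMSO wells and 100% = 60 µM geldanamycin wells; inhibitors lower the luminescence because luciferase stays unfolded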
SENP6_block – SENP6 protease inhibitors, primary screen, biochemical, luminescence, uHTS; Recombinant SENP6 catalytic domain, aminoluciferin luminescence; 330,000 compounds, 1.8% hits; inhibition, % at 10 µM; AID 2599, 2010;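 active = inhibition above about 50% at the single tested dose, limit read from the data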;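 also: plate controls were DMSO wells with enzyme for no effect and DMSO wells lacking enzyme for full effect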
LGR2_antag – inhibitors of bursicon-induced LGR2 CRE-luciferase signal, primary screen, cell-based, HEK293, CRE-luciferase reporter, bursicon stimulation; Drosophila bursicon receptor LGR2 (rickets); bursicon-stimulated, 4 h; inhibition, % at 9.99 µM; 380,000 compounds, 0.35% hits;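 active = drop in luminescence signal, shown as inhibition above about 50% in the replicate tests, limit read from the data, passing the limit was not always enough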;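 also: agonist challenge used bursicon conditioned medium at about half maximal strength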
SENP7_inh – SENP7 protease inhibitors, primary screen, biochemical, luminescence, uHTS | Sentrin-specific protease 7 (Homo sapiens), Q9BQF6 | recombinant SENP7, Z-RLRGG-aminoluciferin luminescence, 40 min | inhibition, % at 5 µM | 330,000 compounds, 1.5% hits;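 active = inhibition above about 50% at the single test dose, limit read from the data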;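 also: plate controls were DMSO with enzyme for no effect and no enzyme buffer wells for full effect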
Target sequence (Q9BQF6 706-1050 limits assumed): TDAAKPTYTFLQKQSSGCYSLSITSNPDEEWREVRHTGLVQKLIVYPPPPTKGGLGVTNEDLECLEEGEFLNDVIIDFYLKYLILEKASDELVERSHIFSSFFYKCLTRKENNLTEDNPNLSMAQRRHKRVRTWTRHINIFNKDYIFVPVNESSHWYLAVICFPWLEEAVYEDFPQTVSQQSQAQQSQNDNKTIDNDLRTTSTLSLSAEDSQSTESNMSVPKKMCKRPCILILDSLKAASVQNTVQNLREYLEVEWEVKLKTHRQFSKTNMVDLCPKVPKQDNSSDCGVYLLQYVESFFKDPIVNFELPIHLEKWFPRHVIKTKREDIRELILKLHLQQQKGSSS
SENP8_block-1 – human SENP8 protease inhibitors, primary screen, biochemical, fluorescence, Nedd8 protein substrate, uHTS | Sentrin-specific protease 8 (Homo sapiens), Q96LD8 | recombinant SENP8 | inhibition, % at 20 µM | 360,000 compounds, 0.64% hits; in the data active = inhibition mostly above about 40%, no sharp cut-off; inactive = mostly below about 27%
SENP8_block-2 – SENP8 protease inhibitors, primary screen, biochemical, luminescence. Sentrin-specific protease 8 (Homo sapiens), Q96LD8. purified SENP8, Z-RLRGG-aminoluciferin cleavage. inhibition, % at 10 µM. 330,000 compounds, 1.2% hits; in the data active = inhibition above about 50%
SENP8_confirm – SENP8 protease inhibitors, retest, confirmation, biochemical, luminescence, single concentration. shares compounds with SENP7_inh. Recombinant SENP8, Z-RLRGG-aminoluciferin luminescence, 60 min. inhibition, % at 12.5 µM. 6,200 compounds, 40% hits. AID 488912, 2010;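 active = mean inhibition across replicates above about 50%, limit read from the data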
SENP6_conf – SENP6 protease inhibitors, confirmation, biochemical, luminescence, single concentration; shares compounds with SENP7_inh; inhibition, % at 12.5 µM; 6,200 compounds, 58% hits; recombinant SENP6, Z-RLRGG-aminoluciferin luminescence
SENP7_conf – SENP7 protease inhibitors, retest, confirmation, biochemical, luminescence, single concentration; shares compounds with SENP7_inh; recombinant SENP7, Z-RLRGG-aminoluciferin luminescence, 40 min; inhibition, % at 12.5 µM; 6,200 compounds, 69% hits
Casp3_select – caspase-3 protease inhibitors, confirmation, selectivity assay for SENP inhibitor project, biochemical, single concentration; shares compounds with SENP7_inh; purified caspase-3, Z-DEVD-aminoluciferin luminescence, 60 min; inhibition, % at 12.5 µM; 6,200 compounds, 60% hits; AID 488918, 2010;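 active = mean inhibition above about 50%, limit read from the data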;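 also: plate controls were enzyme with DMSO for no effect and wells without caspase-3 for full effect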
Target sequence (P42574 28-227 limits assumed): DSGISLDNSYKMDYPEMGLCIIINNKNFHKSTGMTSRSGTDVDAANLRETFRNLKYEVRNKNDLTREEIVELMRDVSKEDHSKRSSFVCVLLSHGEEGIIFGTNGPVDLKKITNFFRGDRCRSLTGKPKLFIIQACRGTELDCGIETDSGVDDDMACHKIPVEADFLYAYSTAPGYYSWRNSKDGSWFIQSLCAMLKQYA
SENP_luc_ctr – interferes with luciferase luminescence in SENP counter-screen | shares compounds with SENP7_inh | Pre-incubated SENP8/Z-RLRGG-aminoluciferin, luciferase luminescence interference | inhibition, % at 12.5 µM | 6,200 compounds, 39% hits | AID 488919;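 active = mean inhibition above about 50% when retested at one dose, limit read from the data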;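 also: plate controls were DMSO wells with completed reaction for no effect and substrate without enzyme for full effect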
Active calls of the source: *; i = inactive; nt = no result given. An excerpt weighted towards active compounds, which were near 2.3% of everything screened.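 The calls were made as follows, unless noted: active = mean inhibition above about 50% in the one-dose retest (limit read from the data); inactive = the rest.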

SMILES HSP90_refold_inh SENP6_block LGR2_antag SENP7_inh SENP8_block-1 SENP8_block-2 SENP8_confirm SENP6_conf SENP7_conf Casp3_select SENP_luc_ctr
COc1ccc2c3c([nH]c2c1)[C@H](CO)N(C(=O)c1cccnc1)CC31CCN(C(=O)CN(C)C)CC1 nt nt 7 nt nt nt nt nt nt nt nt
O=C1C(c2cc(=O)c3ccccc3[nH]2)=C(O)c2ccccc21 1 98* -39 100* 23 97* 94* 99* 103* 96* 95*
[O-][n+]1cccc2c(Br)cc(Br)c(O)c21 1 81* -2 7 -93 18 -1 9 -5 7 2
CCC(=O)Nc1cnc(NC(=O)c2cccc(F)c2)cc1C 13 58* nt 59* 12 18 43 41 78* 83* 45
COc1ccc(Nc2ncccc2C(=O)O)cc1 5 57* -15 42 23 16 38 34 76* 81* 63*
Cc1cc(NC(=O)c2ccc3c(c2)OCO3)ccc1NC(=O)c1ccccc1 -1 85* -21 92* 7 61* -25 32 30 7 -3
Cc1ccc(-c2ccc(CCC(=O)O)o2)cc1 2 58* nt 25 -1 19 74* 70* 86* 61* 76*
COC(=O)/C(=C/Nc1ccccc1)[N+](=O)[O-] -2 -7 nt -7 3 1 nt nt nt nt nt
O=C1N/C(=N\S(=O)(=O)Cc2ccccc2)S/C1=C/c1cccc([N+](=O)[O-])c1 2 9 8 4 15 -14 nt nt nt nt nt
Nc1ccc(-c2nc3c(ccc4ccccc43)[nH]2)cc1 -4 59* -57 31 i 31 24 21 37 18 -3
O=C(O)c1ccc(-c2nc(-c3ccc(Cl)c(Cl)c3)cs2)cc1 -1 86* nt 79* -95 74* 90* 92* 94* 72* 68*
Nc1cc(-c2ccc(Cl)cc2)nn1-c1ccccc1 2 34 -46 63* -2 48 36 38 80* 53* 71*
Fc1ccc(N/N=C/C=C/c2ccccc2)c(F)c1 -3 37 -70 4 -378 -13 nt nt nt nt nt
C[C@@H]1CN([C@H](C)CO)C(=O)c2cc(-c3ccc(F)cc3)cnc2O[C@H]1CN(C)C(=O)CN(C)C nt nt 10 nt nt nt nt nt nt nt nt
CN(C)C(=O)c1cccc(-c2ccccc2[C@@H]2[C@@H](C#N)N(C(=O)C3CCCC3)[C@@H]2CO)c1 nt nt -24 nt nt nt nt nt nt nt nt
COc1ccc(-c2cn(Cc3ccc([N+](=O)[O-])cc3)nn2)cc1 3 5 -4 6 16 -7 nt nt nt nt nt
COc1ccc(-c2cccc(C(=O)Nc3cccc(C(=O)O)c3)c2)cc1 -2 84* -99 59* 0 53* 69* 83* 96* 20 77*
COc1ccc(CN(C)C[C@H]2Oc3ccc(NC(=O)Nc4c(C)noc4C)cc3CC(=O)N([C@@H](C)CO)C[C@@H]2C)cc1 nt nt -1 nt nt nt nt nt nt nt nt
O=C(OCc1ccc(Cl)c(Cl)c1)c1ccc[nH]1 1 59* -70 33 15 47 54* 51* 82* 26 71*
COc1ccc(S(=O)(=O)Nc2ccc3c(c2)C(=O)N([C@@H](C)CO)C[C@H](C)[C@H](CN(C)C(=O)Cc2ccccc2)OCCCC[C@@H](C)O3)cc1 nt nt 9 nt nt nt nt nt nt nt nt
Cc1ccc(NC(=O)c2cc(S(=O)(=O)N3CCCC3)cn2C)cc1C -3 -16 -14 0 8 -7 nt nt nt nt nt
COc1ccc(OC)c(NC(=O)C(=O)N/N=C/c2ccccc2[N+](=O)[O-])c1 1 -7 nt 92* 16 -4 7 8 7 4 3
O=C(CN1C(=O)c2ccccc2C1=O)Nc1cccc2cccnc12 -2 -5 5 1 -2 -6 nt nt nt nt nt
Cc1nc2sc(-c3ccccc3)nn2c(=O)c1Br 0 75* nt 73* -30 60* 48 33 42 61* 11
COc1ccc(CCNC(=O)CCn2c(SCC(=O)N3CCCC3)nc3ccccc3c2=O)cc1OC 3 70* 2 2 11 -1 12 4 0 -3 -2
CC1CCN(c2ccc(NC(=O)c3ccc(Br)o3)cc2)CC1 6 81* -68 88* 10 56* 32 30 26 27 14
c1ccc(Nc2nnc(-c3cccc4ccccc34)o2)cc1 -6 -10 nt 65* -402 -2 1 -8 53* 36 -3
O=C(Nc1ccccc1F)n1ncc2cc(Cl)ccc21 -4 -3 -21 -2 19 -10 nt nt nt nt nt
CO[C@H]1CN(C)C(=O)c2cc(NS(=O)(=O)c3c(C)noc3C)ccc2OC[C@H](C)NC[C@H]1C nt nt 13 nt nt nt nt nt nt nt nt
CN1C[C@@H]2[C@H](c3ccccc31)[C@@H](CO)N2C(=O)C1CC1 nt nt -20 nt nt nt nt nt nt nt nt
